Values joined by “and” are separate entries in the source; they are usually repeats but may differ in a detail not shown here. Equal values may be shown once. Out of some 5,500 compounds screened, about 2,000 (36%) were called active. Not shown: some 18% with an inconclusive outcome. The list shows a part of the results. Values without a mark were called inactive. Cut-off read from the data, not from the text of the source: active = normalized growth mostly below about 0.91 (no sharp cut-off); inconclusive = no clear call, values can overlap the other calls; inactive = mostly above about 0.92.
Assay: chemical genetic growth profiling, strain panel (AID 1159580);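 note: tested at 20 µM; growth read once vehicle control cultures reached saturation at 30 °C; 1 = growth at the plate median or of vehicle wells; lower values mean less growth of the strain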
Details: S. cerevisiae deletion strains, growth OD

COc1ccc([C@H]2COc3c(ccc(O)c3OC)C2)c(OC)c1O
normalized growth (locus YAL021C, strain ccr4, stronger effect = lower value): 0.984 | normalized growth (locus YAL026C, strain drs2, stronger effect = lower value): 0.975 | normalized growth (locus YAL030W, strain snc1, stronger effect = lower value): 0.992 | normalized growth (locus YBL061C, strain skt5, stronger effect = lower value): 0.989 | normalized growth (locus YBR009C, strain hhf1, stronger effect = lower value): 0.976 | normalized growth (locus YBR021W, strain FUR4, stronger effect = lower value): 1.11 | normalized growth (locus YBR023C, strain chs3, stronger effect = lower value): 0.985 | normalized growth (locus YBR171W, strain sec66, stronger effect = lower value): 0.969 | normalized growth (locus YBR229C, strain ROT2, stronger effect = lower value): 0.947 | normalized growth (locus YBR231C, strain swc5, stronger effect = lower value): 0.988 | normalized growth (locus YBR279W, strain paf1, stronger effect = lower value): 0.984 | normalized growth (locus YCL011C, strain gbp2, stronger effect = lower value): 0.972 | normalized growth (locus YCL016C, strain dcc1, stronger effect = lower value): 0.989 | normalized growth (locus YCL029C, strain bik1, stronger effect = lower value): 0.993 | normalized growth (locus YCL061C, strain MRC1, stronger effect = lower value): 0.968 | normalized growth (locus YCL069W, strain vba3, stronger effect = lower value): 0.988 | normalized growth (locus YCR088W, strain abp1, stronger effect = lower value): 0.984 | normalized growth (locus YDL005C, strain med2, stronger effect = lower value): 0.975 | normalized growth (locus YDL035C, strain GPR1, stronger effect = lower value): 0.998 | normalized growth (locus YDL040C, strain nat1, stronger effect = lower value): 0.991 | normalized growth (locus YDL074C, strain BRE1, stronger effect = lower value): 1.02 | normalized growth (locus YDL101C, strain DUN1, stronger effect = lower value): 0.978 | normalized growth (locus YDL185W, strain tfp1, stronger effect = lower value): 0.946 | normalized growth (locus YDL192W, strain arf1, stronger effect = lower value): 0.971 | normalized growth (locus YDR001C, strain nth1, stronger effect = lower value): 0.986 | normalized growth (locus YDR069C, strain doa4, stronger effect = lower value): 0.979 | normalized growth (locus YDR101C, strain arx1, stronger effect = lower value): 0.969 | normalized growth (locus YDR137W, strain rgp1, stronger effect = lower value): 0.828 (active) | normalized growth (locus YDR159W, strain sac3, stronger effect = lower value): 0.974 | normalized growth (locus YDR162C, strain NBP2, stronger effect = lower value): 0.943 | normalized growth (locus YDR195W, strain ref2): 1 | normalized growth (locus YDR297W, strain sur2, stronger effect = lower value): 0.98 | normalized growth (locus YDR318W, strain mcm21, stronger effect = lower value): 0.986 | normalized growth (locus YDR334W, strain swr1, stronger effect = lower value): 0.962 | normalized growth (locus YDR335W, strain msn5, stronger effect = lower value): 0.98 | normalized growth (locus YDR388W, stronger effect = lower value): 0.995 | normalized growth (locus YDR392W, strain spt3, stronger effect = lower value): 0.926 | normalized growth (locus YDR502C, strain sam2, stronger effect = lower value): 0.977 | normalized growth (locus YEL003W, strain gim4, stronger effect = lower value): 0.976 | normalized growth (locus YEL037C, strain rad23, stronger effect = lower value): 0.992 | normalized growth (locus YEL061C, strain CIN8 (second series), stronger effect = lower value): 0.973 | normalized growth (locus YEL061C, strain CIN8, stronger effect = lower value): 0.985 | normalized growth (locus YER015W, strain faa2, stronger effect = lower value): 0.989 | normalized growth (locus YER016W, strain bim1, stronger effect = lower value): 0.983 | normalized growth (locus YER110C, stronger effect = lower value): 0.962 | normalized growth (locus YER111C, strain swi4, stronger effect = lower value): 0.983 | normalized growth (locus YER155C, strain BEM2 (second series), stronger effect = lower value): 0.988 | normalized growth (locus YER155C, strain BEM2, stronger effect = lower value): 1.01 | normalized growth (locus YER167W, strain BCK2, stronger effect = lower value): 1 | normalized growth (locus YFR010W, strain ubp6, stronger effect = lower value): 0.957 | normalized growth (locus YGL078C, strain dbp3, stronger effect = lower value): 0.978 | normalized growth (locus YGL086W, strain mad1, stronger effect = lower value): 0.994 | normalized growth (locus YGL167C, strain pmr1, stronger effect = lower value): 0.981 | normalized growth (locus YGL173C, strain kem1, stronger effect = lower value): 0.977 | normalized growth (locus YGL227W, strain vid30, stronger effect = lower value): 0.988 | normalized growth (locus YGL240W, strain doc1, stronger effect = lower value): 0.978 | normalized growth (locus YGL248W, strain PDE1, stronger effect = lower value): 0.985 | normalized growth (locus YGL253W, strain hxk2, stronger effect = lower value): 0.997 | normalized growth (locus YGR078C, strain PAC10, stronger effect = lower value): 0.989 | normalized growth (locus YGR135W, strain pre9, stronger effect = lower value): 0.986 | normalized growth (locus YGR229C, strain SMI1, stronger effect = lower value): 0.987 | normalized growth (locus YGR252W, strain gcn5, stronger effect = lower value): 1.03 | normalized growth (locus YHR013C, strain ard1, stronger effect = lower value): 0.978 | normalized growth (locus YHR027C, strain rpn1, stronger effect = lower value): 0.978 | normalized growth (locus YHR030C, strain SLT2, stronger effect = lower value): 1 | normalized growth (locus YHR079C, strain IRE1 (second series), stronger effect = lower value): 0.997 | normalized growth (locus YHR079C, strain IRE1, stronger effect = lower value): 1.02 | normalized growth (locus YHR094C, strain hxt1, stronger effect = lower value): 0.98 | normalized growth (locus YHR129C, strain ARP1, stronger effect = lower value): 1.01 | normalized growth (locus YHR142W, strain chs7, stronger effect = lower value): 0.968 | normalized growth (locus YHR200W, strain rpn10, stronger effect = lower value): 0.967 | normalized growth (locus YIL066C, strain RNR3, stronger effect = lower value): 0.975 | normalized growth (locus YIL073C, strain SPO22, stronger effect = lower value): 0.924 | normalized growth (locus YIL125W, strain kgd1, stronger effect = lower value): 0.987 | normalized growth (locus YIR030C, strain dcg1, stronger effect = lower value): 1 | normalized growth (locus YJL092W, strain hpr5, stronger effect = lower value): 0.977 | normalized growth (locus YJL095W, strain BCK1 (second series), stronger effect = lower value): 0.995 | normalized growth (locus YJL095W, strain BCK1, stronger effect = lower value): 0.98 and 1.03 | normalized growth (locus YJL115W, strain asf1, stronger effect = lower value): 0.967 | normalized growth (locus YJL129C, strain trk1, stronger effect = lower value): 0.977 | normalized growth (locus YJL134W, strain LCB3, stronger effect = lower value): 0.994 | normalized growth (locus YJL154C, strain vps35, stronger effect = lower value): 0.983 | normalized growth (locus YJL164C, strain tpk1, stronger effect = lower value): 0.967 | normalized growth (locus YJL166W, strain qcr8, stronger effect = lower value): 0.993 | normalized growth (locus YJL168C, strain set2, stronger effect = lower value): 0.989 | normalized growth (locus YJL187C, strain SWE1 (second series), stronger effect = lower value): 0.981 | normalized growth (locus YJL187C, strain SWE1, stronger effect = lower value): 0.991 | normalized growth (locus YJR043C, strain POL32, stronger effect = lower value): 0.987 | normalized growth (locus YJR066W, strain TOR1, stronger effect = lower value): 1.01 | normalized growth (locus YJR075W, strain HOC1, stronger effect = lower value): 0.969 | normalized growth (locus YKL009W, strain mrt4, stronger effect = lower value): 0.977 | normalized growth (locus YKL068W, stronger effect = lower value): 0.973 | normalized growth (locus YKL085W, strain MDH1 (second series), stronger effect = lower value): 0.974 | normalized growth (locus YKL085W, strain MDH1, stronger effect = lower value): 0.974 | normalized growth (locus YKL160W, strain elf1, stronger effect = lower value): 0.986 | normalized growth (locus YKL190W, strain CNB1, stronger effect = lower value): 0.991 | normalized growth (locus YKR001C, strain vps1, stronger effect = lower value): 1 | normalized growth (locus YKR026C, strain gcn3, stronger effect = lower value): 0.982 | normalized growth (locus YKR091W, strain srl3, stronger effect = lower value): 0.992 | normalized growth (locus YLL001W, strain dnm1, stronger effect = lower value): 0.978 | normalized growth (locus YLL026W, stronger effect = lower value): 0.994 | normalized growth (locus YLL041C, strain sdh2, stronger effect = lower value): 0.98 | normalized growth (locus YLR027C, strain aat2, stronger effect = lower value): 1 | normalized growth (locus YLR039C, strain RIC1, stronger effect = lower value): 0.953 | normalized growth (locus YLR058C, strain SHM2, stronger effect = lower value): 0.98 | normalized growth (locus YLR102C, strain apc9, stronger effect = lower value): 0.997 | normalized growth (locus YLR113W, strain HOG1, stronger effect = lower value): 0.969 | normalized growth (locus YLR221C, strain rsa3, stronger effect = lower value): 0.993 | normalized growth (locus YLR258W, strain gsy2, stronger effect = lower value): 0.992 | normalized growth (locus YLR262C, strain YPT6 (second series), stronger effect = lower value): 0.912 | normalized growth (locus YLR262C, strain YPT6, stronger effect = lower value): 0.939 | normalized growth (locus YLR268W, strain sec22, stronger effect = lower value): 0.99 | normalized growth (locus YLR320W, strain mms22, stronger effect = lower value): 0.987 | normalized growth (locus YLR330W, strain CHS5, stronger effect = lower value): 1 | normalized growth (locus YLR342W, strain FKS1 (second series), stronger effect = lower value): 1.05 | normalized growth (locus YLR342W, strain FKS1, stronger effect = lower value): 0.989 | normalized growth (locus YLR357W, strain rsc2, stronger effect = lower value): 0.978 | normalized growth (locus YLR370C, strain arc18, stronger effect = lower value): 0.977 | normalized growth (locus YLR371W, strain rom2, stronger effect = lower value): 0.994 | normalized growth (locus YLR384C, strain iki3, stronger effect = lower value): 0.995 | normalized growth (locus YLR418C, strain cdc73, stronger effect = lower value): 1 | normalized growth (locus YML016C, strain PPZ1, stronger effect = lower value): 0.995 | normalized growth (locus YML032C, strain rad52, stronger effect = lower value): 0.993 | normalized growth (locus YML120C, strain ndi1, stronger effect = lower value): 0.979 | normalized growth (locus YML124C, strain tub3, stronger effect = lower value): 0.974 | normalized growth (locus YMR058W, strain fet3, stronger effect = lower value): 0.97 | normalized growth (locus YMR078C, strain ctf18, stronger effect = lower value): 0.99 | normalized growth (locus YMR125W, strain sto1, stronger effect = lower value): 0.979 | normalized growth (locus YMR129W, stronger effect = lower value): 0.977 | normalized growth (locus YMR205C, strain PFK2, stronger effect = lower value): 0.978 | normalized growth (locus YMR223W, strain ubp8, stronger effect = lower value): 0.972 | normalized growth (locus YMR231W, strain pep5, stronger effect = lower value): 0.996 | normalized growth (locus YMR307W, strain GAS1, stronger effect = lower value): 1.09 | normalized growth (locus YNL067W, strain RPL9B, stronger effect = lower value): 0.996 | normalized growth (locus YNL071W, strain lat1, stronger effect = lower value): 0.982 | normalized growth (locus YNL183C, strain NPR1, stronger effect = lower value): 0.974 | normalized growth (locus YNL209W, strain ssb2, stronger effect = lower value): 0.987 | normalized growth (locus YNL233W, strain BNI4, stronger effect = lower value): 0.996 | normalized growth (locus YNL248C, strain rpa49, stronger effect = lower value): 0.977 | normalized growth (locus YNL250W, strain rad50, stronger effect = lower value): 0.968 | normalized growth (locus YNL271C, strain bni1, stronger effect = lower value): 0.979 | normalized growth (locus YNL298W, strain CLA4, stronger effect = lower value): 0.975 | normalized growth (locus YNL307C, strain MCK1, stronger effect = lower value): 0.986 | normalized growth (locus YNL322C, strain KRE1 (second series), stronger effect = lower value): 0.991 | normalized growth (locus YNR049C, strain mso1, stronger effect = lower value): 0.995 | normalized growth (locus YNR052C, strain pop2, stronger effect = lower value): 0.996 | normalized growth (locus YOL006C, strain TOP1, stronger effect = lower value): 1.1 | normalized growth (locus YOL012C, strain htz1): 0.955 | normalized growth (locus YOL147C, strain pex11, stronger effect = lower value): 0.995 | normalized growth (locus YOR001W, strain rrp6, stronger effect = lower value): 0.986 | normalized growth (locus YOR061W, strain CKA2, stronger effect = lower value): 0.966 | normalized growth (locus YOR069W, strain VPS5, stronger effect = lower value): 0.999 | normalized growth (locus YOR070C, strain gyp1, stronger effect = lower value): 0.988 | normalized growth (locus YOR080W, strain dia2, stronger effect = lower value): 0.988 | normalized growth (locus YOR083W, strain WHI5, stronger effect = lower value): 0.985 | normalized growth (locus YOR106W, strain vam3, stronger effect = lower value): 0.976 | normalized growth (locus YOR136W, strain idh2, stronger effect = lower value): 0.978 | normalized growth (locus YOR144C, strain elg1, stronger effect = lower value): 0.983 | normalized growth (locus YOR184W, strain ser1, stronger effect = lower value): 0.956 | normalized growth (locus YOR231W, strain MKK1, stronger effect = lower value): 1.03 | normalized growth (locus YOR265W, strain rbl2, stronger effect = lower value): 0.994 | normalized growth (locus YOR270C, strain vph1, stronger effect = lower value): 0.933 | normalized growth (locus YOR290C, strain snf2, stronger effect = lower value): 0.966 | normalized growth (locus YOR316C, strain cot1, stronger effect = lower value): 0.981 | normalized growth (locus YPL051W, strain arl3, stronger effect = lower value): 0.995 | normalized growth (locus YPL055C, strain LGE1, stronger effect = lower value): 1.01 | normalized growth (locus YPL078C, strain atp4, stronger effect = lower value): 0.986 | normalized growth (locus YPL106C, strain sse1, stronger effect = lower value): 0.989 | normalized growth (locus YPL240C, strain hsp82, stronger effect = lower value): 0.963 | normalized growth (locus YPL241C, strain CIN2, stronger effect = lower value): 0.958 | normalized growth (locus YPL256C, strain CLN2, stronger effect = lower value): 1.03 | normalized growth (locus YPR119W, strain clb2, stronger effect = lower value): 0.978 | normalized growth (locus YPR141C, strain kar3, stronger effect = lower value): 0.979 | normalized growth (locus YPR163C, strain tif3, stronger effect = lower value): 0.981 | normalized growth (locus YPR167C, strain met16, stronger effect = lower value): 1 | normalized growth (strain wtn01, stronger effect = lower value): 0.981

Reference: PubChem BioAssay AID1159580 (chemical genetic matrix, 2015)
